Compound activity from PubChem BioAssay.
HEK293 tox = cytotoxic compounds in HEK 293 cells; 94,000 tested, 6.6% active; Potency, µM (highest dose often 115 µM), inactives show at the top dose activity change, negative = cytotoxicity, usual class: inhibitors; HEK 293 viability, ATP luminescence (CellTiter-Glo), 48-72 h; active = well fitted curve in the direction sought with a large enough effect; inconclusive = small, poorly fitted or top-dose-only effect, or another doubt; inactive = no such curve, though single readings can be large; an effect the other way counts as inactive or inconclusive; also: % is scaled to controls: 0 for no effect and ±100 for the full control effect; nearly all actives have a fitted effect of over 60% in size
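HEK 293 cells seeded at 250 cells/well were exposed to compound for 48 or 72 hr at 37 degree Celsius. Viability taken as ATP content by CellTiter-Glo luminescence.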
FLuc inh = Photinus pyralis luciferase inhibition | purified P. pyralis luciferase, luminescence, biochemical | Potency, µM (highest dose often 115 µM), most hits filed as inhibitors | 76,000 tested, 2.5% active; active = well fitted curve in the direction sought with a large enough effect; inconclusive = small, poorly fitted or top-dose-only effect, or another doubt; inactive = no such curve, though single readings can be large; an effect the other way counts as inactive or inconclusive; also: % is scaled to controls: 0 for no effect and ±100 for the full control effect; nearly all actives have a fitted effect of over 65% in size
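FLuc 10nM, D-luciferin 10uM, ATP 10uM, Mg acetate 10mM, Tris acetate pH 7.5, Tween/BSA; cpd qHTS; enzyme added last; CCD luminescence.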
NPR1 antag = antagonists of human natriuretic peptide receptor Npr1 | HEK293 hNpr1 GloSensor cGMP, ANP-stimulated luminescence | Potency, µM (doses to about 46.3 µM), inactives show at the highest dose activity change, negative = inhibition, actives largely listed as inhibitors | P16066 | AID 1347048 | 76,000 tested, 1.6% active; also: % is scaled to controls: 0 for no effect and ±100 for the full control effect; nearly all actives have a fitted effect of over 60% in size
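Compound pre-incubated 30 min at room temperature on GloSensor-loaded HEK293 cells stably carrying hNpr1 and the pGS-40F cGMP biosensor. Stimulation uses hNppA at 0.1 nM final; luminescence is taken at baseline and 20 min post-agonist.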
3T3 cytotox = kills NIH 3T3 cells; NIH 3T3 viability, CellTiter-Glo ATP luminescence, 48-72 h; Potency, µM (series often up to 96.7 µM), inactives show top-dose activity change, negative = cytotoxicity, hits mostly inhibitors; 94,000 tested, 4.3% active; active = well fitted curve in the direction sought with a large enough effect; inconclusive = small, poorly fitted or top-dose-only effect, or another doubt; inactive = no such curve, though single readings can be large; an effect the other way counts as inactive or inconclusive; also: % is scaled to controls: 0 for no effect and ±100 for the full control effect; nearly all actives have a fitted effect of over 55% in size
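ATP-dependent luminescence (CellTiter-Glo) served as the viability signal for NIH 3T3 cells treated with compound for 48 or 72 hr at 37 °C.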
Npr1 antag conf = hNpr1 antagonism, confirmation assay; shares compounds with NPR1 antag; HEK293 hNpr1 cGMP GloSensor luminescence, ANP-stimulated; Potency, µM (series often up to 57.6 µM), for the others: at the highest dose activity change, negative = inhibition, most hits filed as inhibitors; 1,400 tested, 76% active; also: nearly all actives have a fitted effect of over 70% in size
NPR2 antag = selectivity test of Npr1 antagonists against human Npr2 | Potency, µM (top dose mostly 57.6 µM), inactives show at the top dose activity change, negative = inhibition, usual class: inhibitors | AID 1347046 | 1,400 tested, 67% active | shares compounds with NPR1 antag | HEK293 hNpr2 GloSensor cGMP luminescence, CNP-stimulated; also: nearly all actives have a fitted effect of over 70% in size
Target sequence (P20594 whole entry, looked up): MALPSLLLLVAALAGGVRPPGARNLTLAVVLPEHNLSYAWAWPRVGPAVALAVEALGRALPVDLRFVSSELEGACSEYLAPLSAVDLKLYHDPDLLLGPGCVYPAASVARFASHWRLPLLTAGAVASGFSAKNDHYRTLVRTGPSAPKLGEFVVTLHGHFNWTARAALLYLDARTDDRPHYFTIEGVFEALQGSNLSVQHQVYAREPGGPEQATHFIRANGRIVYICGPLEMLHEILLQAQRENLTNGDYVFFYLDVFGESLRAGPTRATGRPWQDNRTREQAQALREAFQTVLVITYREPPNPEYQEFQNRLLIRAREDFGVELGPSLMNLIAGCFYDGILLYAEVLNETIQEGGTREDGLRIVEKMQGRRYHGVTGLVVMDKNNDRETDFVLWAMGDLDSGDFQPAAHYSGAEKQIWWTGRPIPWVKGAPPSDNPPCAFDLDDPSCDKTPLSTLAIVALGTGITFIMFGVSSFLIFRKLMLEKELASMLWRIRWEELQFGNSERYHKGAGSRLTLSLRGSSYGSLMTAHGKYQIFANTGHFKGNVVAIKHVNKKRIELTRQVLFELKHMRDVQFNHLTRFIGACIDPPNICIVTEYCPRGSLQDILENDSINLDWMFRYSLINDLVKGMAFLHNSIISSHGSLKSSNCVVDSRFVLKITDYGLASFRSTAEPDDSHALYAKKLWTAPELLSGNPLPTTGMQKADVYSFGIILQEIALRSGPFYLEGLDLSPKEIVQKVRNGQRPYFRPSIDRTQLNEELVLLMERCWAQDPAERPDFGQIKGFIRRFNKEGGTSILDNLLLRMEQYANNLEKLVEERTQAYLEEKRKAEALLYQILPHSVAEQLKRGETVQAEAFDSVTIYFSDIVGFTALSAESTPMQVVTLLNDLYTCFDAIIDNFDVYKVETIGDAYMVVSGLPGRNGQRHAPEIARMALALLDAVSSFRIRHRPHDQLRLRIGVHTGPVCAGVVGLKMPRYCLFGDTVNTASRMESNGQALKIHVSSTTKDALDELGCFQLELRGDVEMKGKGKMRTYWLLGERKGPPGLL
FLuc counter = FLuc enzyme inhibition, Npr1 counter-screen; shares compounds with NPR1 antag; purified FLuc enzyme, luminescence, Km substrate; Potency, µM (top dose mostly 57.6 µM), for inactives: at the top dose activity change, negative = inhibition, actives largely listed as inhibitors; 1,400 tested, 0.7% active; active = well fitted curve in the direction sought with a large enough effect; inconclusive = small, poorly fitted or top-dose-only effect, or another doubt; inactive = no such curve, though single readings can be large; an effect the other way counts as inactive or inconclusive; also: 0% is about no effect
GloSensor cGMP = control cell line activity, Npr1 antagonist counter-screen; shares compounds with NPR1 antag; HEK293 GloSensor cGMP, SNP-stimulated, luminescence; Potency, µM (series often up to 57.6 µM), for inactives: at the highest dose activity change, negative = inhibition, actives largely listed as inhibitors; 1,400 tested, 69% active; AID 1347051; also: % is scaled to controls: 0 for no effect and ±100 for the full control effect; nearly all actives have a fitted effect of over 70% in size
* hit, by the source's call; i = inactive; ? = inconclusive; / = no result given; [ ] = dose if it differs, or a comment. In the library only some 11% were active in any assay of this set; here they are far more common. Unless noted, calls follow the shape of the full dose curve. Potency is read from the fitted curve at half-maximal effect.

SMILES | HEK293 tox | FLuc inh | NPR1 antag | 3T3 cytotox | Npr1 antag conf | NPR2 antag | FLuc counter | GloSensor cGMP
O=C(OCc1ccccc1)N1CCC2(CC1)C(=O)NN=C2c1cccnc1 | ? | i | ? | ? | 19µM* | 22µM* | 1% | 17µM*
OCc1ccc(CN2C[C@H](O)C[C@H]2c2nc(-c3cccnc3)no2)o1 | ? | i | 8%[70.6 µM] | -3%[174 µM] | / | / | / | /
CC(C)N1CCN(C(=O)c2csc(N3CCN(c4cccc(Cl)c4)CC3)n2)CC1 | ? | i | -25% | ? | / | / | / | /
CC(C)CN1CCN(C(=O)c2ccc3c(c2)C(O)CCCCCN3C)CC1 (centres undefined) | ? | i | 0% | -34% | / | / | / | /
COc1ccc2ccc(OCc3nc(C(=O)N(C)Cc4cc(C)no4)co3)cc2c1 | ? | i | ? | ? | 31µM* | ? | -22% | ?
CNC(=O)c1cc(C)nc2onc(C3CCCN([S+](=O)([O-])C(C)C)C3)c12 (centres undefined) | 3% | / | / | 2% | / | / | / | /
O=C(Nc1ccc(F)c(Cl)c1)C1=NO[C@@H]2CN(Cc3cccnc3)C[C@H]12 | ? | i | 28µM* | ? | 35µM* | 35µM* | -3%[86.2 µM] | 31µM*
COc1cccc(CNC(=O)c2ccc3nnc(-c4ccc([S+](C)(=O)[O-])cc4)n3c2)c1 | -11% | / | / | -10% | / | / | / | /
O=C(Cc1cccc(F)c1)N1CCC2(CC1)N=C(c1ccc(Cl)cc1)NO2 | ? | i | ? | ? | 24µM* | ? | 3% | 24µM*
COc1ccc(C(=O)Nc2ncc(-c3ccc(OC)nc3)c3c2OCC3)cc1 | -21%[172 µM] | ? | -11%[70.6 µM] | ? | / | / | / | /
O=C1CCCN1CCCN1C(=O)[C@H]2CN(Cc3ccccc3OC(F)(F)F)C[C@H]2C1=O | -17% | i | -2% | -26% | / | / | / | /
O=C(CC[C@@H]1CNC(=O)[C@@H]2C[C@H](NCc3ccccn3)CN12)NCc1ccc(F)cc1 | ? | i | 3%[70.6 µM] | ? | / | / | / | /
CC(C)(C)c1noc(-c2nnn3c2COC(c2ccc(F)cc2)C3)n1 (centres undefined) | ? | i | ? | -17% | ? | ? | 3% | -24%
O=C(Nc1ccc(Oc2ccccc2)cc1)O[C@@H]1CO[C@H]2[C@@H]1OC[C@@H]2n1nnnc1SC1CCCC1 | 25µM* | i | 10µM* | ? | 17µM* | 17µM* | 1% | 14µM*
O=C(Cc1ccccc1)N1CCC2(CC1)CC(N(C(=O)c1ccccc1)C1CC1)CCO2 (centres undefined) | ? | i | -14% | -17% | / | / | / | /
O=C(c1cc(F)ccc1F)N1CCC2(CC1)N=C(c1ccc(Cl)cc1)NO2 | ? | i | 16µM* | ? | 24µM* | 22µM* | -3% | 24µM*
Cc1cccc(C(=O)N2CCC3(CC2)CC(CC(=O)N2CCOCC2)CCO3)c1 (centres undefined) | -6% | i | -5% | -17% | / | / | / | /
O=C(COc1ccc(F)cc1)N1CCC(Oc2ncccc2C(=O)N2CCCCC2)C1 (centres undefined) | -4% | i | 3% | ? | / | / | / | /
Cc1nn2c(c1-c1ccccc1OCc1ccccc1)N(CC1CC1)CCC2 | ? | i | 7.1µM* | ? | 6.3µM* | 31µM* | -4%[86.2 µM] | 5.6µM*
CCN(Cc1ccccc1)C(=O)CCC1CCN(S(=O)(=O)c2ccccc2)CC1 | ? | i | -21% | 28µM* | ? | -20% | -2% | -13%
CO[C@H]1[C@H](NC(=O)c2c(F)ccc(C)c2F)c2ccccc2C12CCNCC2 | -23% | i | -2% | -7% | / | / | / | /
CN(Cc1ccc(N2CCCCC2)cc1)C(=O)c1ccc2c(c1)C(O)CCCCCN2C (centres undefined) | 35µM* | i | 14µM* | ? | 24µM* | 22µM* | 0% | 27µM*
CC1=C[C@@H](CN2CCN(c3ccccn3)CC2)[C@H](C(C)C)C[C@H]1Cc1nnc(-c2ccc([N+](=O)[O-])cc2)o1 | ? | i | 2% | ? | / | / | / | /
CCOC(=O)C1CCCN(C(=O)C2CC(c3ccccc3)CN(C(=O)c3cccc(F)c3)C2)C1 (centres undefined) | ? | i | 3% | ? | / | / | / | /
Cc1ccc(-c2ccccc2CN2CCN([S+](=O)([O-])CCC(F)(F)F)CC2)cc1Cl | ? | / | / | -35% | / | / | / | /
SMILES | HEK293 tox | FLuc inh | NPR1 antag | 3T3 cytotox | Npr1 antag conf | NPR2 antag | FLuc counter | GloSensor cGMP
O=C1NC2(CCN(C(=O)c3ccc(F)cc3)C2)OCc2ccccc21 (centres undefined) | -6% | i | 2% | -7% | / | / | / | /
CC(C)(C)CC(=O)N[C@H]1C[C@@H](Cc2cc(COc3ccccc3)on2)C1(C)C | ? | i | 14µM* | ? | 13µM* | 16µM* | 2%[86.2 µM] | 14µM*
C[S+](=O)([O-])N1CCC(Cn2ccc3c(N4CCOCC4)nc(-c4cccc(C(N)=O)c4)cc32)CC1 | -14% | i | 0% | ? | / | / | / | /
COc1ccc(CCNC(=O)c2ccc3nnc(-c4ccc([S+](C)(=O)[O-])cc4)n3c2)cc1 | ? | / | / | -22% | / | / | / | /
Cc1cccc(NC(=O)Cn2c(N3CCc4ccccc4C3)nc(C)cc2=O)c1 | 45µM* | i | -28% | ? | -29% | ? | 0% | ?
O=C(C1CCCN1C(=O)Nc1ccccc1)N1CCC(N2CCOCC2=O)CC1 (centres undefined) | -17% | / | / | -15% | / | / | / | /
O=C(Nc1nccs1)[C@@H]1C[C@@H](c2ccc(F)cc2)N(CCOc2ccccc2)C1 | ? | i | ? | ? | 35µM* | ? | 4%[86.2 µM] | ?
O=C(Cc1ccccc1Cl)N1CCC(Cc2nc(-c3ccccc3)no2)CC1 | ? | i | ? | ? | / | / | / | /
Cc1cc(CN(C)c2cc(C3CC(N)C3)nc(N)n2)no1 (centres undefined) | 1% | i | -13% | i | / | / | / | /
Cn1nc(C(=O)NCC23CCC=C2N(CC2CC2)C(=O)CC3)c2ccccc21 (centres undefined) | -8% | i | -1% | -12% | / | / | / | /
O=C(Nc1ccc(-c2cccc(F)c2)cc1)C1CCCN(C(=O)c2ccncc2)C1 (centres undefined) | 14µM* | i | 7.1µM* | ? | 14µM* | 15µM* | -15% | 11µM*
